From PubChem BioAssay (NCATS)
Results filed as inconclusive are left out. Entries that show only a call come without a potency. Calls of active or inactive are those of the source. The call rests on the fitted dose curve; in most records, active means well fitted curve in the direction sought with a large enough effect; inconclusive means small, poorly fitted or top-dose-only effect, or another doubt; inactive means no such curve, though single readings can be large; an effect the other way counts as inactive or inconclusive.

Target: Voltage-gated inwardly rectifying potassium channel KCNH2 (Homo sapiens) (UniProt Q12809)
Sequence (Q12809 whole entry, looked up): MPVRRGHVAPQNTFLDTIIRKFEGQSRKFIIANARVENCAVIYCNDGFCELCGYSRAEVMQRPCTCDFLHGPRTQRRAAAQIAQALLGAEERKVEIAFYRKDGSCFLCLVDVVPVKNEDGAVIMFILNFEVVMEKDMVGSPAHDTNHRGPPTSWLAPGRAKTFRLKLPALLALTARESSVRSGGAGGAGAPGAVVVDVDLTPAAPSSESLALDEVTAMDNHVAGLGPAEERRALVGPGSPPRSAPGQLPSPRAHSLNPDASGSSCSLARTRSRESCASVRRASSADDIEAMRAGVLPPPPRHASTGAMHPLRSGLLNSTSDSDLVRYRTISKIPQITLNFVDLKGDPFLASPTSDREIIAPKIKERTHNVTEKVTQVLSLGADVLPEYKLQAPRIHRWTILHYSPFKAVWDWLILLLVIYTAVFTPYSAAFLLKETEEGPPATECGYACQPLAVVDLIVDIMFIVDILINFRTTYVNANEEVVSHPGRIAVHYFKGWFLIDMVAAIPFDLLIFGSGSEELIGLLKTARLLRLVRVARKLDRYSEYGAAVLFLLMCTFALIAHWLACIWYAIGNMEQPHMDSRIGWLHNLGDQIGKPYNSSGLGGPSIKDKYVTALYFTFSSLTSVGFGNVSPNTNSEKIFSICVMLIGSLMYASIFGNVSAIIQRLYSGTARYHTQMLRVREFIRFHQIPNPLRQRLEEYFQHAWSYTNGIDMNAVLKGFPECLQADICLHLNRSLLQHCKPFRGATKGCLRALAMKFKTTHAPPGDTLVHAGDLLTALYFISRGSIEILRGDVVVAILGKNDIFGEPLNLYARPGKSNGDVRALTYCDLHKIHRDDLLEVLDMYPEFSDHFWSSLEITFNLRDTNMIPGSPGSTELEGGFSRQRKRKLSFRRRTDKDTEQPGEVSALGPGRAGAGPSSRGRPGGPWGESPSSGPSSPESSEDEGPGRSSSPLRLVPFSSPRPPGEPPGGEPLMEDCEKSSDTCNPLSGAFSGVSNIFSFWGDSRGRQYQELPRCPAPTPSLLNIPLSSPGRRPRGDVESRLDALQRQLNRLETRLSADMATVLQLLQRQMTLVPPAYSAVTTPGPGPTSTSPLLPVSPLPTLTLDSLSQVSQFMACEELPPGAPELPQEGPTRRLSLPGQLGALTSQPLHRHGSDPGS
Assay: qHTS Assay for Small Molecule Inhibitors of the Human hERG Channel Activity (AID 588834);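 further: top concentration of the series differs between compounds; lower thallium flux fluorescence means stronger hERG block; nearly all actives have a fitted effect of over 50% in size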
Conditions: U2OS BacMam hERG, FluxOR thallium flux fluorescence; series mostly up to 46.1 µM
In short: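 In hERG-transduced U2OS cells, dye-loaded for 1 hr at room temperature in dark, test compounds incubated 10 min at 37 °C before thallium stimulation. AC50 values derived by Hill modelling of concentration-response.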
With `O=c1[nH]c(=O)c2ccccc2o1` the Potency was “inactive”. With `CCCCCCCCCCOc1cc2c(=O)c(C(=O)OCC)c[nH]c2cc1OCC` the Potency was “inactive”. With `CC(C(=O)O)c1ccc2c(c1)Cc1cccnc1O2` (stereo not drawn) the Potency was “inactive”. With `CC(N)CCCC(C)(C)O` (stereo not drawn) the Potency was “inactive”. For `COc1ccc(C(=O)N2CCN(CC(=O)N3CCOCC3)CC2)cc1`, the Potency was “inactive”. With `CC(CSC(=O)c1ccccc1)C(=O)N1C[C@@H](Sc2ccccc2)C[C@H]1C(=O)O` (stereo partly drawn) the Potency was “inactive”. For `O=C(O)[C@@H]1[C@H]2C[C@H]3c4[nH]c5ccccc5c4CCN3C[C@@H]2CC[C@@H]1O`, the Potency was “inactive”. In the case of `COc1nccnc1NS(=O)(=O)c1ccc(N)cc1`, the Potency was “inactive”. For `CN1C[C@@H]2C[C@H]1CN2c1cc2c(cc1F)c(=O)c(C(=O)O)cn2C1CC1`, the Potency was “inactive”. For `CC(=O)NCc1c(I)c(NC(C)=O)c(I)c(C(=O)O)c1I`, the Potency was “inactive”. For `Cc1ncc(CO)c(CN)c1O`, the Potency was “inactive”. In the case of `CC[N+](C)(CC)CCOC(=O)C1c2ccccc2Oc2ccccc21`, the Potency was “inactive”. For `Cc1c(Cn2ccnc2)c2ccccc2n1CCC(=O)O`, the Potency was “inactive”. In the case of `CCN(CC)CCc1nc(-c2ccccc2)no1`, the Potency was “inactive”. With `O=C(O)c1ccc(OCCCOc2ccc(C(=O)O)cc2)cc1` the Potency was “inactive”. In the case of `CNc1c2c(nn1C)CCCC2`, the Potency was “inactive”. With `NCC1CCC(C(=O)Oc2ccc(CCC(=O)O)cc2)CC1` (stereo not drawn) the Potency was “inactive”. In the case of `O=C(O)Cc1ccc(CCNS(=O)(=O)c2ccc(Cl)cc2)cc1`, the Potency was “inactive”.

Target: Luciferin 4-monooxygenase (Photinus pyralis) (UniProt P08659)
Sequence (P08659 whole entry, looked up): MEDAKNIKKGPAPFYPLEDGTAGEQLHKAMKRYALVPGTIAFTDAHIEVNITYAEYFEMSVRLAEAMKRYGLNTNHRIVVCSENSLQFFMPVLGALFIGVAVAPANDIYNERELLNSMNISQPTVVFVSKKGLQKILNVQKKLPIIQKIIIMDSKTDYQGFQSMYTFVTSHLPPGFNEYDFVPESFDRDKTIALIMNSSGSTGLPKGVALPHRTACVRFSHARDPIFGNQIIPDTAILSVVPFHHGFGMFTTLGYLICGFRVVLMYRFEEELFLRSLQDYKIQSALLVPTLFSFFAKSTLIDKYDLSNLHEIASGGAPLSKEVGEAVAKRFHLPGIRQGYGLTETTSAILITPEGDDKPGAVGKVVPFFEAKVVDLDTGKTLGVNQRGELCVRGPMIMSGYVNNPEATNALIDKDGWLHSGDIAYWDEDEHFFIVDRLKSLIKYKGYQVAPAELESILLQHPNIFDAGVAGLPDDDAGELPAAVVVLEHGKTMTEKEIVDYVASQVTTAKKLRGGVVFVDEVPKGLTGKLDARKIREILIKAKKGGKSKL
Assay: Biochemical firefly luciferase enzyme assay for NPC (AID 624030);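 further: purified P. pyralis luciferase at 10 nM with luciferin and ATP substrate; nearly all actives have a fitted effect of over 70% in size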
Conditions: purified P. pyralis luciferase, luminescence, 5 min; series mostly up to 58.6 µM
In short: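 Direct inhibition of firefly luciferase enzyme (10 nM final, 50 mM Tris Acetate) assessed by luminescence within 5 minutes. Percent activity scaled between DMSO and PTC124 positive control, with concentration-effect curves classified by fit quality and response.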
In the case of `COC(=O)c1cccnc1`, the Potency was “inactive”. In the case of `COc1ccc(Cc2cnc(N)nc2N)cc1OC`, the Potency was “inactive”. In the case of `CNCc1ccccc1`, the Potency was “inactive”. In the case of `Cn1c([N+](=O)[O-])cnc1COC(N)=O`, the Potency was “inactive”. In the case of `CC(C)CCCC(C)CCCC(C)CCCCC(C)CCCC(C)CCCC(C)C` (stereo not drawn), the Potency was “inactive”. With `CC1CCc2cc(F)cc3c(=O)c(C(=O)O)cn1c23` (stereo not drawn) the Potency was “inactive”. In the case of `CC(=O)N(CC(O)CO)c1c(I)c(C(=O)NCC(O)CO)c(I)c(C(=O)NCC(O)CO)c1I` (stereo not drawn), the Potency was “inactive”. For `Nc1ncnc2c1ncn2[C@@H]1O[C@H](COP(=O)(O)O)[C@@H](O)[C@H]1O`, the Potency was “inactive”. In the case of `Cc1ccc(S(=O)(=O)NC(=O)NC2CCCCC2)cc1`, the Potency was “inactive”. With `C=CCSCC1Nc2cc(Cl)c(S(N)(=O)=O)cc2S(=O)(=O)N1` (stereo not drawn) the Potency was “inactive”. In the case of `CCc1cccc(CC)c1NC(=O)CN(CC(=O)O)CC(=O)O`, the Potency was “inactive”. For `CCCCCC(C)N` (stereo not drawn), the Potency was “inactive”. With `CCN(CC)CCOC(=O)C(c1ccccc1)c1ccccc1` the Potency was “inactive”. With `CC(=O)OC[C@H]1O[C@@](COC(C)=O)(O[C@H]2O[C@H](COC(C)=O)[C@@H](OC(C)=O)[C@H](OC(C)=O)[C@H]2OC(C)=O)[C@@H](OC(C)=O)[C@@H]1OC(C)=O` the Potency was “inactive”. With `O=c1[nH]c2cc(C(F)(F)F)c(N3CCOCC3)cc2n(CP(=O)(O)O)c1=O` the Potency was “inactive”. In the case of `O=c1[nH]c(=O)c2ccccc2o1`, the Potency was “inactive”. With `CCCCCCCCCCOc1cc2c(=O)c(C(=O)OCC)c[nH]c2cc1OCC` the Potency was “inactive”. With `CC(C(=O)O)c1ccc2c(c1)Cc1cccnc1O2` (stereo not drawn) the Potency was “inactive”. With `CC(N)CCCC(C)(C)O` (stereo not drawn) the Potency was “inactive”. In the case of `COc1ccc(C(=O)N2CCN(CC(=O)N3CCOCC3)CC2)cc1`, the Potency was “inactive”. In the case of `CC(CSC(=O)c1ccccc1)C(=O)N1C[C@@H](Sc2ccccc2)C[C@H]1C(=O)O` (stereo partly drawn), the Potency was “inactive”. For `COc1nccnc1NS(=O)(=O)c1ccc(N)cc1`, the Potency was “inactive”. For `CN1C[C@@H]2C[C@H]1CN2c1cc2c(cc1F)c(=O)c(C(=O)O)cn2C1CC1`, the Potency was “inactive”. In the case of `CC(=O)NCc1c(I)c(NC(C)=O)c(I)c(C(=O)O)c1I`, the Potency was “inactive”. In the case of `Cc1ncc(CO)c(CN)c1O`, the Potency was “inactive”. For `CC[N+](C)(CC)CCOC(=O)C1c2ccccc2Oc2ccccc21`, the Potency was “inactive”. For `Cc1c(Cn2ccnc2)c2ccccc2n1CCC(=O)O`, the Potency was “inactive”. In the case of `CCN(CC)CCc1nc(-c2ccccc2)no1`, the Potency was “inactive”. For `O=C(O)c1ccc(OCCCOc2ccc(C(=O)O)cc2)cc1`, the Potency was “inactive”. In the case of `CNc1c2c(nn1C)CCCC2`, the Potency was “inactive”. In the case of `NCC1CCC(C(=O)Oc2ccc(CCC(=O)O)cc2)CC1` (stereo not drawn), the Potency was “inactive”. In the case of `O=C(O)Cc1ccc(CCNS(=O)(=O)c2ccc(Cl)cc2)cc1`, the Potency was “inactive”.

Test system: not listed separately
Assay: S16 Schwann cell viability assay (CellTiter-Glo assay) (AID 624031);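 further: cellular ATP luminescence as a viability measure; nearly all actives have a fitted effect of over 70% in size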
Conditions: S16 rat Schwann cells viability, 24 h; series mostly up to 57.5 µM
In short: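 This viability control uses native rat S16 Schwann cells grown in DMEM plus 10% FBS. After a 24 h compound treatment at 37 °C, CellTiter-Glo luminescence reports ATP content, scaled against DMSO-treated and cell-free wells.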
With `COC(=O)c1cccnc1` the outcome was “inactive”. In the case of `COc1ccc(Cc2cnc(N)nc2N)cc1OC`, the outcome was “inactive”. In the case of `CNCc1ccccc1`, the outcome was “inactive”. For `Cn1c([N+](=O)[O-])cnc1COC(N)=O`, the outcome was “inactive”. With `CC(C)CCCC(C)CCCC(C)CCCCC(C)CCCC(C)CCCC(C)C` (stereo not drawn) the outcome was “inactive”. For `CC1CCc2cc(F)cc3c(=O)c(C(=O)O)cn1c23` (stereo not drawn), the outcome was “inactive”. In the case of `CC(=O)N(CC(O)CO)c1c(I)c(C(=O)NCC(O)CO)c(I)c(C(=O)NCC(O)CO)c1I` (stereo not drawn), the outcome was “inactive”. With `Nc1ncnc2c1ncn2[C@@H]1O[C@H](COP(=O)(O)O)[C@@H](O)[C@H]1O` the outcome was “inactive”. In the case of `Cc1ccc(S(=O)(=O)NC(=O)NC2CCCCC2)cc1`, the outcome was “inactive”. With `CCc1cccc(CC)c1NC(=O)CN(CC(=O)O)CC(=O)O` the outcome was “inactive”. In the case of `CCCCCC(C)N` (stereo not drawn), the outcome was “inactive”. In the case of `CCN(CC)CCOC(=O)C(c1ccccc1)c1ccccc1`, the outcome was “inactive”. For `CC(=O)OC[C@H]1O[C@@](COC(C)=O)(O[C@H]2O[C@H](COC(C)=O)[C@@H](OC(C)=O)[C@H](OC(C)=O)[C@H]2OC(C)=O)[C@@H](OC(C)=O)[C@@H]1OC(C)=O`, the outcome was “inactive”. For `O=c1[nH]c2cc(C(F)(F)F)c(N3CCOCC3)cc2n(CP(=O)(O)O)c1=O`, the outcome was “inactive”. In the case of `O=c1[nH]c(=O)c2ccccc2o1`, the outcome was “inactive”. In the case of `CC(C(=O)O)c1ccc2c(c1)Cc1cccnc1O2` (stereo not drawn), the outcome was “inactive”. In the case of `CC(N)CCCC(C)(C)O` (stereo not drawn), the outcome was “inactive”. With `CC(CSC(=O)c1ccccc1)C(=O)N1C[C@@H](Sc2ccccc2)C[C@H]1C(=O)O` (stereo partly drawn) the outcome was “inactive”. With `COc1nccnc1NS(=O)(=O)c1ccc(N)cc1` the outcome was “inactive”. With `CN1C[C@@H]2C[C@H]1CN2c1cc2c(cc1F)c(=O)c(C(=O)O)cn2C1CC1` the outcome was “inactive”. In the case of `CC(=O)NCc1c(I)c(NC(C)=O)c(I)c(C(=O)O)c1I`, the outcome was “inactive”. With `Cc1ncc(CO)c(CN)c1O` the outcome was “inactive”. In the case of `CC[N+](C)(CC)CCOC(=O)C1c2ccccc2Oc2ccccc21`, the outcome was “inactive”. In the case of `Cc1c(Cn2ccnc2)c2ccccc2n1CCC(=O)O`, the outcome was “inactive”. For `CCN(CC)CCc1nc(-c2ccccc2)no1`, the outcome was “inactive”. For `CNc1c2c(nn1C)CCCC2`, the outcome was “inactive”. In the case of `NCC1CCC(C(=O)Oc2ccc(CCC(=O)O)cc2)CC1` (stereo not drawn), the outcome was “inactive”. For `O=C(O)Cc1ccc(CCNS(=O)(=O)c2ccc(Cl)cc2)cc1`, the outcome was “inactive”.
